According to PubChem BioAssay (NCATS):
Inconclusive results are not listed. Unmarked numbers belong to inactive results. Calls come from the whole dose curve.

Assay: Cell Viability - HepG2 (AID 433);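 note: cells exposed to compound for 40 hours; potency for ATP loss meaning cytotoxicity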
Conditions: qHTS
Outline: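 ATP luminescence (CellTiter-Glo) after 40 h compound exposure, 37 °C, HepG2, 1500 cells/well, complete medium. Normalized: DMSO = basal, 100 uM tamoxifen = 100% inhibition. AC50 via standard Hill equation.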
Potency is the fitted concentration of half-maximal effect.

Compound | Potency [µM]
CC(C)N(C)C | > 92
CC(=O)c1cccc([N+](=O)[O-])c1 | > 92
CC(=O)OCCC(C)C | > 92
CCN(Cc1ccccc1)c1ccccc1 | > 92
Cc1ccc(C#N)cc1 | > 92
Cc1ccccc1Br | > 92
O=P(O)(OCc1ccccc1)OCc1ccccc1 | > 92
C=CCCC | > 92
CC(C)Nc1ccccc1 | > 92
Cc1ccc(Br)cc1 | > 92
S=C([S-])NCCNC(=S)[S-].[Zn+2] | > 92
CC(C=O)Cc1ccc(C(C)(C)C)cc1 (stereo not given) | > 92
CCCCCCCN | > 92
CC(C)C(C)C | > 92
CC(C)(C)c1ccc(OCC2CO2)cc1 (stereo not given) | > 92
Cc1ccc2c(c1[N+](=O)[O-])C(=O)c1ccccc1C2=O | > 92
CCCCCCO | > 92
O=C(O)c1ccccc1Cl | > 92
Nc1cc(Cl)c([N+](=O)[O-])cc1O | > 92
COCCOC(=O)c1ccccc1C(=O)OCCOC | > 92

Compound | Potency [µM]
OCCO | > 92
CCC(C)=O | > 92
Nc1cc(S(=O)(=O)O)ccc1O | > 92
O=CNc1ccccc1 | > 92
C=C(C)C(=O)OCC(C)C | > 92
CC(=O)c1ccc([N+](=O)[O-])cc1 | > 92
Nc1cc([N+](=O)[O-])ccc1C(=O)O | > 92
C=CCCCCCCC=C | > 92
CC(C)CCOC(=O)/C=C/c1ccccc1 | > 92
ClCCl | > 92
CO[Si](CCCNCCC[Si](OC)(OC)OC)(OC)OC | > 92
Cc1ccc(N(C)C)cc1 | > 92
COC(=O)CCCC(=O)OC | > 92
CCCCN(CCO)CCCC | > 92
CCOC(=O)C(C)C(C)=O (stereo not given) | > 92
C[C@@H]1CC2(OC3C[C@@]4(C)C5=CC[C@H]6C(C)(C)C(O[C@@H]7OC[C@@H](O)[C@H](O)[C@H]7O)CC[C@@]67C[C@@]57CC[C@]4(C)C31)OC(O)C1(C)OC21 (stereo not given in full) | > 92
CC(C)(C)OC=O | > 92
Cc1ccccc1C#N | > 92
C=Cc1ccccc1C=C | > 92
CC(C)=CCC/C(C)=C/C=O | > 92
